Measurements taken from PubChem BioAssay (NCATS).
Several values for one entry are separate records, joined by “and”; a condition that tells them apart may be missing. Identical values can stand only once. Results filed as inconclusive are left out. A structure can be active in one record and inactive in another. Activity calls are given as the source filed them. Unless noted, calls follow the shape of the dose curve; as a rule, active = well fitted curve in the direction sought with a large enough effect; inconclusive = small, poorly fitted or top-dose-only effect, or another doubt; inactive = no such curve, though single readings can be large; an effect the other way counts as inactive or inconclusive.

What was measured:
[1] = target: Atrial natriuretic peptide receptor 2 (Homo sapiens) (UniProt P20594); assay: Natriuretic polypeptide receptor (hNpr2) antagonism - Pilot subtype selectivity assay (AID 1347050; calls by dose curve; also: potency is read from the fitted curve at half-maximal effect)
Method in brief: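 Antagonist mode: compounds (LOPAC1280, seven 1:5 dilutions) added 30 min before 1 nM hNppC stimulation of hNpr2-HEK293 cGMP-sensor cells; luminescence read before and 20 min after agonist at ambient temperature.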

[2] = NS1 protein of Zika virus - qHTS assay to identify small molecule inhibitors in human HEK 293 cells (AID 1347053); also: nearly all actives have a fitted effect of over 55% in size; also: potency is read from the fitted curve at half-maximal effect
Method in brief: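 Read-out is a two-antibody TR-FRET for ZIKV NS1, normalized between uninfected cells and infected cells. Compound added 1 h before MR766 infection at MOI 0.5; human HEK 293 cells incubated 24 h, 37 C.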

[3] = target: T1, Tyrosine-protein phosphatase non-receptor type substrate 1 (Homo sapiens) + Leukocyte surface antigen CD47 (Homo sapiens) (UniProt P78324+Q08722); assay: CD47-SIRPalpha protein protein interaction - LANCE assay qHTS validation (AID 1347057; active = well fitted curve in the direction sought with a large enough effect in the signal ratio, with a control signal flat, not every such curve was filed as active; the % refers to the signal ratio; also: series mostly up to about 38 µM)
Method in brief: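 Inhibition of soluble CD47/SIRPalpha ectodomain association by titrated compounds, measured as 665/615 nm time-resolved FRET ratio after sequential 30 min room-temperature incubations.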

[4] = target: T1, Tyrosine-protein phosphatase non-receptor type substrate 1 (Homo sapiens) + Leukocyte surface antigen CD47 (Homo sapiens); assay: CD47-SIRPalpha protein protein interaction - HTRF assay qHTS validation (AID 1347058; active = well fitted curve in the direction sought with a large enough effect in the signal ratio, not every such curve was filed as active; the % refers to the signal ratio; also: series mostly up to about 38 µM)
Method in brief: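 Soluble extracellular domains (6His-CD47, Avi-tag-biotinylated SIRPalpha) in PBS pH 7.4 with 0.05% IGEPAL CA-630. Compounds were preincubated 30 min at RT with CD47 and anti-His-Eu, then SIRPalpha and SAV-XL665 were added. TR-FRET 665/615 ratio.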

[5] = target: Parathyroid hormone/parathyroid hormone-related peptide receptor (Homo sapiens) (UniProt Q03431); assay: qHTS for PTHR1 Agonists: Optimization Screen against the NCGC LOPAC library (AID 1347079);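 also: GloSensor cAMP luminescence in HEK-293 GP2 cells expressing human PTHR1 with IBMX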; also: potency is read from the fitted curve at half-maximal effect
Method in brief: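 HEK-293 GP2 cells, PTHR1 + GloSensor cAMP; 3000 cells/well, o/n. Luciferin + IBMX 0.5mM each (stock), 1 hr 37C. Cpd titration, 1 hr 37C. Lum after 15 min RT. Ctrl M-PTH(1-15) top 10uM.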

[6] = qHTS of pediatric cancer cell lines to identify multiple opportunities for drug repurposing: Primary screen for DAOY cells (AID 1347090); also: nearly all actives have a fitted effect of over 55% in size; also: potency is read from the fitted curve at half-maximal effect
Method in brief: (§1)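 Cell viability, CellTiter-Glo luminescence; 500-1,000 cells/well, 8- or 11-point titration, 48 h compound exposure at 37 degrees C, 5% CO2. Controls: DMSO neutral, bortezomib 2.3 µM final as positive.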

[7] = qHTS of pediatric cancer cell lines to identify multiple opportunities for drug repurposing: Primary screen for TC32 cells (AID 1347089); also: nearly all actives have a fitted effect of over 60% in size; also: potency is read from the fitted curve at half-maximal effect
Method in brief: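 Measured quantity: luminescence from CellTiter-Glo, reflecting metabolically active TC32 cells following 48 h of compound. Curves came straight from multi-point titrations, with 8 or 11 points in primary and 11 in confirmatory screening.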

[8] = qHTS of pediatric cancer cell lines to identify multiple opportunities for drug repurposing: Primary screen for SJ-GBM2 cells (AID 1347091); also: potency is read from the fitted curve at half-maximal effect
Method in brief: as §1

[9] = qHTS of pediatric cancer cell lines to identify multiple opportunities for drug repurposing: Primary screen for A673 cells (AID 1347092); also: nearly all actives have a fitted effect of over 45% in size; also: potency is read from the fitted curve at half-maximal effect
Method in brief: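 Cells are plated, rested 5 h, dosed by pintool, incubated 48 h, then lysed with CellTiter-Glo and read by luminescence. DMSO is the neutral control; bortezomib at 2.3 uM final is the positive control.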

[10] = target: T1, Tyrosine-protein phosphatase non-receptor type substrate 1 (Homo sapiens) + Leukocyte surface antigen CD47 (Homo sapiens); assay: CD47-SIRPalpha protein protein interaction - Alpha assay qHTS validation (AID 1347059);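 also: bead proximity luminescence from CD47 binding SIRPalpha after compound preincubation with SIRPalpha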
Method in brief: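 AlphaScreen signal between CD47-His (12.5 nM) and biotin-SIRPalpha (25 nM) soluble extracellular domains, bead-captured via Ni-NTA and streptavidin. Compounds, in 7-point titrations, met SIRPalpha 30 min before CD47; PBS pH 7.4 with 0.05% IGEPAL.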

Measured: Potency

T1 sequence (P78324 whole entry, looked up, the tested form may be a part): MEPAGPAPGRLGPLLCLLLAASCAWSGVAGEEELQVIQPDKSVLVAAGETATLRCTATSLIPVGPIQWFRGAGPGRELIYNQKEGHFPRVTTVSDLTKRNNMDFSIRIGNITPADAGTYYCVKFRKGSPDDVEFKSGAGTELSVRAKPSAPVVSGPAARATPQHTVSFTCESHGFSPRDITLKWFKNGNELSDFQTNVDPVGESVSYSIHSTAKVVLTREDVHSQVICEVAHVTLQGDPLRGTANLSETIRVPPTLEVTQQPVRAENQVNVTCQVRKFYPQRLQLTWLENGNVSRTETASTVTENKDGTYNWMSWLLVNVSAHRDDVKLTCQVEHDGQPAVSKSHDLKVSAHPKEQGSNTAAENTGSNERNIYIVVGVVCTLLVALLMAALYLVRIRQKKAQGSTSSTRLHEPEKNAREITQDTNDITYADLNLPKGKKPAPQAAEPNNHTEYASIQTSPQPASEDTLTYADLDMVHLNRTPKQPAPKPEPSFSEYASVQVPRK
T1 sequence (Q08722 whole entry, looked up, the tested form may be a part): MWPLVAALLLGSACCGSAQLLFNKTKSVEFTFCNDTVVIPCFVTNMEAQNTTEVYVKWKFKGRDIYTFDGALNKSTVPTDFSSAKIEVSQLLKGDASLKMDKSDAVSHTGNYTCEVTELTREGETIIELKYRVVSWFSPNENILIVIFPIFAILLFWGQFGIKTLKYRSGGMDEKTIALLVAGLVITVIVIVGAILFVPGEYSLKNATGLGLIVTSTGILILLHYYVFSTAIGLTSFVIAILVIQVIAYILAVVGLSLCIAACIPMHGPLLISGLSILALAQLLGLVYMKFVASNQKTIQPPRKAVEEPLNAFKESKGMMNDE
Parathyroid hormone/parathyroid hormone-related peptide receptor (Homo sapiens), sequence (Q03431 whole entry, looked up): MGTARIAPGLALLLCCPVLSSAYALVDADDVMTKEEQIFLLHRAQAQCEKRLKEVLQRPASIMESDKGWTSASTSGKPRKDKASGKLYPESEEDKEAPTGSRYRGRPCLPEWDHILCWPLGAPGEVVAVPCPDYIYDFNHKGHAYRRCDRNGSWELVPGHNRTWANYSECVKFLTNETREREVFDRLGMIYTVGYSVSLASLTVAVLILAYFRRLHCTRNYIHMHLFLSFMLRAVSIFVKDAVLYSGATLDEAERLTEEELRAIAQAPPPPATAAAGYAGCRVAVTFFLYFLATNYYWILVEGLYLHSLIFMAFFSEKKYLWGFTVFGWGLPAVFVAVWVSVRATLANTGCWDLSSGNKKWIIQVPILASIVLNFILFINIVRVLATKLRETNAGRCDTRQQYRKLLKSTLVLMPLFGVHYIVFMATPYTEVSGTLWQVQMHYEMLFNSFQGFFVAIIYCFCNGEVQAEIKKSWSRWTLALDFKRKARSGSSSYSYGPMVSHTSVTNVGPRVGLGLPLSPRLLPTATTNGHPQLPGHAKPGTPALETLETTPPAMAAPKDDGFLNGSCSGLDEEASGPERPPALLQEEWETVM
Atrial natriuretic peptide receptor 2 (Homo sapiens), sequence (P20594 whole entry, looked up): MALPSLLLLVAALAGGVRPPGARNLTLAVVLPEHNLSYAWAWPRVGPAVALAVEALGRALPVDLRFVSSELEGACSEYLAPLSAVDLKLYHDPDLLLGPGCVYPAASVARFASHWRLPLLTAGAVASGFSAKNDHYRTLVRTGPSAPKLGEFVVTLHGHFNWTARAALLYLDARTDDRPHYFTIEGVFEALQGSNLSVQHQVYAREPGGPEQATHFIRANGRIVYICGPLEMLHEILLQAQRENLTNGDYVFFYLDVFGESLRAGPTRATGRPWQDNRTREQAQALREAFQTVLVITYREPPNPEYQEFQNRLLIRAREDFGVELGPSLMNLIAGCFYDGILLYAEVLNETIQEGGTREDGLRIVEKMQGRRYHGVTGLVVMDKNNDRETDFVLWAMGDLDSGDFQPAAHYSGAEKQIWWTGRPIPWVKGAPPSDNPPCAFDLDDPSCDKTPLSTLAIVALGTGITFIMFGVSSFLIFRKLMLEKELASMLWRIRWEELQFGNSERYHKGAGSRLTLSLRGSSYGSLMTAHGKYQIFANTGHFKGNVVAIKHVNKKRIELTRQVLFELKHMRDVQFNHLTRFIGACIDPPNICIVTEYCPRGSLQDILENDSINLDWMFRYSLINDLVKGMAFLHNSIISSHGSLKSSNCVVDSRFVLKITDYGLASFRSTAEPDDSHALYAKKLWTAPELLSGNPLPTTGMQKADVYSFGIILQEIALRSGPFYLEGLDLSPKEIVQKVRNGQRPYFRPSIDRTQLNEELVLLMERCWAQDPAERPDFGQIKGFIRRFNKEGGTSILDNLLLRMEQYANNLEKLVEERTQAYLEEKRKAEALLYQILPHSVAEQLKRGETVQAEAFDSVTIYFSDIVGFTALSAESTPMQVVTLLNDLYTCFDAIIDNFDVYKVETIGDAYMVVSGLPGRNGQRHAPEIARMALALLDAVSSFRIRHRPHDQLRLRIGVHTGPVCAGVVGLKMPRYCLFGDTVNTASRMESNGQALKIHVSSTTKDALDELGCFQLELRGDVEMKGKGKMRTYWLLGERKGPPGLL

NC(=O)NO
inactive: [1] | [2] | [3] | [4] | [5] | [6]

Cc1cc(C(C)(C)C)c(O)c(C)c1CC1=NCCN1
not listed: [10]
inactive: all other assays above

CN1CCC(=C2c3ccccc3C=Cc3ccccc32)CC1
active: [1] 11.7 µM | [9] 18.7 µM
not listed: [4]
inactive: all other assays above

C[C@H]1c2cccc(O)c2C(O)=C2C(=O)[C@]3(O)C(O)=C(C(N)=O)C(=O)[C@@H](N(C)C)[C@@H]3[C@@H](O)[C@@H]21
inactive: [1] | [2] | [3] | [4] | [5] | [6]

COc1cc2nc(N3CCN(C(=O)c4ccco4)CC3)nc(N)c2cc1OC
active: [2] 9.35 µM | [9] 14.8 µM
not listed: [6] | [10]
inactive: all other assays above

CC(C)C(=O)Nc1ccc([N+](=O)[O-])c(C(F)(F)F)c1
active: [6] 4.69 µM | [9] 0.0118 µM
inactive: [1] | [2] | [3] | [5] | [7]

CCOC(=O)Nc1ccc(NCc2ccc(F)cc2)nc1N
not listed: [4] | [7] | [9]
inactive: all other assays above

CN1CCN(CCCN2c3ccccc3Sc3ccc(Cl)cc32)CC1
inactive: [3] | [4] | [5]
23.5 µM (active) and inactive: [2]
active: [1] 18.5 µM | [9] 9.35 µM

CC(C)NCC(O)c1ccc(O)c(O)c1 (stereo unspecified)
inactive: [1] | [2] | [3] | [4]
active: [5] 0.0119 µM | [9] 1.18 µM

NCCCCCC(=O)O
not listed: [10]
inactive: all other assays above

NC(=O)OCC(COC(N)=O)c1ccccc1
not listed: [8] | [10]
inactive: all other assays above

COc1ccccc1N1CCN(CC(O)COc2cccc3ccccc23)CC1 (stereo unspecified)
not listed: [7] | [8] | [10]
inactive: all other assays above

CN(C)CCOC(c1ccccc1)c1ccccc1
not listed: [7] | [10]
inactive: all other assays above

NS(=O)(=O)c1cc2c(cc1Cl)NCNS2(=O)=O
not listed: [8] | [10]
inactive: all other assays above

CN1CCN2c3ccccc3Cc3ccccc3C2C1 (stereo unspecified)
not listed: [10]
inactive: all other assays above

COc1ccccc1OCC(O)CN1CCN(CC(=O)Nc2c(C)cccc2C)CC1 (stereo unspecified)
not listed: [10]
inactive: all other assays above

CCOC(=O)C(C)(C)Oc1ccc(Cl)cc1
not listed: [10]
inactive: all other assays above

O=C(CCCN1CCC(O)(c2ccc(Cl)cc2)CC1)c1ccc(F)cc1
not listed: [8] | [10]
inactive: all other assays above

O=C(c1ccc(F)cc1)C1CCN(CCn2c(=O)[nH]c3ccccc3c2=O)CC1
not listed: [10]
inactive: all other assays above

CN(Cc1cnc2nc(N)nc(N)c2n1)c1ccc(C(=O)N[C@@H](CCC(=O)O)C(=O)O)cc1
active: [7] 0.0066 µM | [6] 0.0266 µM | [8] 47.3 nM and 41.8 nM | [9] 4.2 nM and 59 nM
inactive: [1] | [2] | [3] | [5]

O=C(c1ccc(OCCN2CCCCC2)cc1)c1c(-c2ccc(O)cc2)sc2cc(O)ccc12
active: [8] 9.44 µM and 18.7 µM | [9] 10.6 µM and 18.7 µM
inactive: [1] | [2] | [3] | [5] | [7]

O=C1Cc2cc(CCN3CCN(c4nsc5ccccc45)CC3)c(Cl)cc2N1
not listed: [1] | [7] | [9]
inactive: all other assays above

CS(=O)(=O)CCNCc1ccc(-c2ccc3ncnc(Nc4ccc(OCc5cccc(F)c5)c(Cl)c4)c3c2)o1
inactive: [2]
active: [6] 0.235 µM | [8] 10.5 µM | [9] 74.3 nM and 21.1 µM

CC[N+](CC)(CC)CCOc1cccc(OCC[N+](CC)(CC)CC)c1OCC[N+](CC)(CC)CC
not listed: [3] | [4] | [10]
inactive: all other assays above
